Screening results (PubChem)
FEN1 inhibitor = qHTS Assay for the Inhibitors of Human Flap endonuclease 1 (FEN1); P39748; Recombinant FEN1 flap cleavage, fluorescence, 15 min; Potency, µM (series often up to 114 µM), for the others: at the top dose activity change, negative = inhibition, most hits filed as inhibitors; actives 0.35% (n = 390,000); AID 588795, 2011; also: % is scaled to controls: 0 for no effect and ±100 for the full control effect; nearly all actives have a fitted effect of over 65% in size
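FEN1 at 10 nM preincubated with compounds 15 min at room temperature, then flap DNA substrate added at 50 nM final. Signal read at 0 and 15 min; concentration-response fitted with four-parameter Hill equation.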
Pol beta inh = qHTS Assay for Inhibitors of DNA Polymerase Beta | actives 1.3% (n = 340,000) | Pol beta primer extension/strand displacement, fluorescence kinetic | AID 485314, 2010 | Potency, µM (top dose mostly 114 µM), for the others: at the highest dose activity change, negative = inhibition, hits mostly inhibitors | P06746; also: % is scaled to controls: 0 for no effect and ±100 for the full control effect
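Pol beta (10 nM) was preincubated with compound for 15 min at room temperature. The reaction was then started with 50 nM substrate and read immediately and after a further 10 min at room temperature.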
POLK inh = qHTS for Inhibitors of Polymerase Kappa; purified Pol kappa, fluorescent DNA synthesis assay, 10 min; Potency, µM (series often up to 107 µM), without a hit: at the top dose activity, negative = inhibition, usual class: inhibitors; actives 0.53% (n = 400,000); DNA polymerase kappa (Homo sapiens), Q9UBT6; also: % is scaled to controls: 0 for no effect and ±100 for the full control effect
Target sequence (Q9UBT6 whole entry, looked up): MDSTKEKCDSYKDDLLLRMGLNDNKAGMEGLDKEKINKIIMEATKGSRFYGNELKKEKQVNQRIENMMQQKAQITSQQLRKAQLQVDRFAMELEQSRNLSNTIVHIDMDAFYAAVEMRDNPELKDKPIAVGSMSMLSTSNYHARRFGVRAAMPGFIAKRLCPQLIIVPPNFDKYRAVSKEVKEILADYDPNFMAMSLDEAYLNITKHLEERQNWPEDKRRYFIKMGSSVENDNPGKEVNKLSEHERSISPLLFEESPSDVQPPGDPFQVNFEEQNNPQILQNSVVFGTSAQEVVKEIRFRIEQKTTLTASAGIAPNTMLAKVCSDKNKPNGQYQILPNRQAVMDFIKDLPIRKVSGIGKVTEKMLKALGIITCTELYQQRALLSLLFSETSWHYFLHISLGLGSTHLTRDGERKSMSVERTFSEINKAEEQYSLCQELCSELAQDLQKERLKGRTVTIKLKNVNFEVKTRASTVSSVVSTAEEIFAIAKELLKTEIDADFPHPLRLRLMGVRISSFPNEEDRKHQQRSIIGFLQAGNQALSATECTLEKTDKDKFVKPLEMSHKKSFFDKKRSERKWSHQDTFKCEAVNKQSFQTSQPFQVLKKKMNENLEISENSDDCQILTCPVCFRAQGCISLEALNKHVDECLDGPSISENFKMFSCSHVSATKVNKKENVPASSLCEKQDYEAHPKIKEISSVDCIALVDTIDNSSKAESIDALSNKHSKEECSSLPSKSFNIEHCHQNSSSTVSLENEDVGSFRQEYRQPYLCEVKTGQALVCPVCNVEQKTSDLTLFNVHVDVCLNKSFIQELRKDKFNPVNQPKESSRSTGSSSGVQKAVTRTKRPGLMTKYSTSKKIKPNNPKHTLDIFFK
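Kinetic fluorescence screen: compound preincubated 15 min RT with 10 nM enzyme; 50 nM substrate (final) initiates; reads at 0/10 min.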
TDP1 block = qHTS Assay for Inhibitors of Tyrosyl-DNA Phosphodiesterase (TDP1) | Tyrosyl-DNA phosphodiesterase 1 (Homo sapiens), Q9NUW8 | recombinant TDP1, AlphaScreen DNA substrate cleavage | Potency, µM (titrated, usually from 130 µM), for inactives: top-dose activity change, negative = inhibition, hits mostly inhibitors | actives 0.28% (n = 350,000) | AID 485290, 2010; also: % is scaled to controls: 0 for no effect and ±100 for the full control effect; nearly all actives have a fitted effect of over 40% in size
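E. coli-derived human Tdp1, 1 nM final. Cpd preinc 15 min RT; substrate 15 nM final, 5 min RT; AS bead mix 10 ug/ml final, 10 min RT. Signal loss = tyrosine-FITC cleavage. No-enzyme wells = max signal.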
Pol iota inh = qHTS for Inhibitors of Polymerase Iota. actives 1% (n = 390,000). Potency, µM (highest dose often 115 µM), inactives show at the top dose activity, negative = inhibition, actives largely listed as inhibitors. AID 588590, 2011. Pol iota fluorescent replication assay, 10 min
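Fluorescent replication assay read twice, at 0 min and 10 min after adding 50 nM (final) substrate. Enzyme (10 nM) and compounds were first incubated 15 min at room temperature; enzyme-free buffer wells were negative controls.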
Pol eta inh = qHTS for Inhibitors of Polymerase Eta | DNA polymerase eta (Homo sapiens), Q9Y253 | recombinant Pol eta, fluorescent DNA replication assay | Potency, µM (titrated, usually from 114 µM), for the others: at the highest dose activity change, negative = inhibition, most hits filed as inhibitors | actives 1.2% (n = 390,000) | AID 588591, 2011; also: % is scaled to controls: 0 for no effect and ±100 for the full control effect
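Fluorescent replication assay: 50 nM final substrate added after a 15 min room-temperature compound preincubation with 10 nM enzyme. Signal taken at 0 min and again at 10 min.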
* marks the source's active call; other numbers are inactive results; ! = a repeat was not active; [ ] = another dose, or the depositor's remark. In the library only some 2.4% were active in any assay of this set; here they are far more common. Calls follow the shape of the dose curve; as a rule, active = well fitted curve in the direction sought with a large enough effect; inconclusive = small, poorly fitted or top-dose-only effect, or another doubt; inactive = no such curve, though single readings can be large; an effect the other way counts as inactive or inconclusive. Potency is read from the fitted curve at half-maximal effect.

Cc1ccc(NC(=O)COc2ccccc2C(=O)Nc2ccccc2)cc1 was read as FEN1 inhibitor -26%, POLK inh -6% and Pol iota inh 9%.
CNc1c(Br)cc(C(O)C2=CCc3ccccc32)cc1Br (configuration not stated) was read as FEN1 inhibitor 6%, POLK inh 6% and Pol iota inh -17%.
`CN(C)S(=O)(=O)c1cccc(NC(=O)NCCCl)c1` gave FEN1 inhibitor -4%, Pol beta inh 27%, POLK inh 0%, TDP1 block -1%, Pol iota inh -13% and Pol eta inh -19%.
For CCOC(=O)c1ccc(NC(=O)c2cnn(-c3ccc(C)cc3C)c2C2CCN(C(=O)OC(C)(C)C)CC2)cc1 the results were FEN1 inhibitor -1%, Pol beta inh 4%, POLK inh 2%, TDP1 block 0%, Pol iota inh 14% and Pol eta inh -20%.
O=c1nc(SCc2ccccc2Cl)nc(-c2ccc(Cl)cc2)[nH]1 was read as FEN1 inhibitor 7%, Pol beta inh 11%, POLK inh 0%, Pol iota inh 58% and Pol eta inh -14%.
O=C(OC1Cc2c(O)cc(O)cc2OC1c1cc(O)c(O)c(O)c1-c1c(C2Oc3cc(O)cc(O)c3CC2OC(=O)c2cc(O)c(O)c(O)c2)cc(O)c(O)c1O)c1cc(O)c(O)c(O)c1 (configuration not stated) was read as POLK inh 0.5µM*.
CCN(CC)CCCNc1nc(-c2ccccc2)nc2ccccc12 was read as FEN1 inhibitor -24%, Pol beta inh inconclusive, POLK inh 3%, TDP1 block 2%, Pol iota inh 13% and Pol eta inh -13%.
For CCOc1cc(CNc2ccc(O)cc2)cc(Cl)c1OCc1ccccc1 the results were FEN1 inhibitor -23%, Pol beta inh -29%, POLK inh -25%, TDP1 block 4%, Pol iota inh 25µM* and Pol eta inh -12%.
For COc1ccc(C2Nc3ccccc3C(=O)N2Cc2ccccc2)cc1COc1ccc(Cl)cc1 (configuration not stated) the results were TDP1 block -1%.
Screening CCCCCCCCCCCCCCCCOC(=O)N1CCN(/[N+]([O-])=N/Oc2ccc([N+](=O)[O-])cc2[N+](C)=O)CC1 returned FEN1 inhibitor 8%, POLK inh 8% and Pol iota inh inconclusive.
`N#Cc1cccc2c1-c1ccccc1/C2=N/NC(N)=S` gave FEN1 inhibitor -8%, Pol beta inh 1%, POLK inh -10%, Pol iota inh 20µM* and Pol eta inh inconclusive.
For NS(=O)(=O)c1cc2c(cc1C(F)(F)F)N[C@H](Cc1ccccc1)NS2(=O)=O the results were POLK inh -5%[12 µM] and TDP1 block 14%[21 µM].
Screening Cc1ccnc(NC(=O)CCS(=O)(=O)c2ccccc2)c1 returned FEN1 inhibitor -9%, Pol beta inh 22µM*, POLK inh -13%, TDP1 block -7%, Pol iota inh 16% and Pol eta inh 7%.
`Nc1cc2nsnc2cc1Br` gave FEN1 inhibitor inconclusive, Pol beta inh inconclusive, POLK inh -19%, TDP1 block -6%, Pol iota inh 3.5µM* and Pol eta inh 3.5µM*.
`Cc1nc2ccc(C(=O)N/N=C/c3ccccc3O)cc2[nH]1` gave FEN1 inhibitor -17%, Pol beta inh 20µM*, POLK inh -30%, TDP1 block -10%, Pol iota inh inconclusive and Pol eta inh -15%.
`COc1ccc(OCC(=O)OCc2cc(=O)n3nc(-c4cccs4)sc3n2)cc1` gave FEN1 inhibitor 10%, Pol beta inh inconclusive, POLK inh 3%, TDP1 block 2%, Pol iota inh -14% and Pol eta inh inconclusive.
`COc1ccc(/C=C/c2ccnc3ccccc23)cc1` gave FEN1 inhibitor -30%, POLK inh -5% and Pol iota inh -10%.
For CCN(Cc1ccccc1)C(=O)Cn1c(=O)n(Cc2ccccc2)c(=O)c2c1c1cc(OC)ccc1n2C the results were FEN1 inhibitor -18%, Pol beta inh 32%, POLK inh -2%, TDP1 block 0%, Pol iota inh 7% and Pol eta inh -15%.
COc1cc2c(NC3CCN(C)CC3)nc(N3CCCN(C)CC3)nc2cc1OCCCN(C)C was read as FEN1 inhibitor 22µM*, POLK inh -37% and Pol iota inh inconclusive.
`CCOC(=O)c1cc(-c2ccc(F)cc2)n(CCC(=O)NCCc2ccc(C)cc2)c1C` gave FEN1 inhibitor -7%, Pol beta inh -20%, POLK inh -10%[60.1 µM], TDP1 block 2%, Pol iota inh 4% and Pol eta inh -19%.
Screening Cc1cccc(NC(=O)CSc2nc(N)cc(N)n2)c1 returned FEN1 inhibitor -3%, Pol beta inh -1%, POLK inh 0%, TDP1 block 1%, Pol iota inh 30% and Pol eta inh -14%.
For CC(=O)N[C@@H](CC(=O)O)C(=O)N[C@@H](CCC(=O)O)C(=O)O the results were POLK inh inconclusive and TDP1 block 16µM*!.
Screening O=S(=O)(O)c1ccc(NN=Cc2ccccc2O)cc1 returned FEN1 inhibitor -2%, POLK inh -5%, Pol iota inh inconclusive and Pol eta inh 32µM*.
Screening CCN1CCOC(=O)C1CC(=O)Nc1ccc(C)c(Cl)c1 (configuration not stated) returned FEN1 inhibitor -5%, Pol beta inh 2%, POLK inh -10%, TDP1 block 2%, Pol iota inh 11% and Pol eta inh -24%.
NC(N)=N/N=C/c1ccc(OCc2ccccc2)c(OCc2ccccc2)c1 was read as FEN1 inhibitor inconclusive, Pol beta inh 79µM*, POLK inh -15%, TDP1 block 8%, Pol iota inh 37% and Pol eta inh -22%.
Screening O=C(O)c1ccccc1N=Nc1c(O)[nH]c2ccc([N+](=O)[O-])cc12 returned FEN1 inhibitor inconclusive, Pol beta inh 50µM*, POLK inh -42%, Pol iota inh inconclusive and Pol eta inh 22µM*.
For O=C(O)c1ccccc1NS(=O)(=O)c1ccc(NN=Cc2cccc(Cl)c2)c([N+](=O)[O-])c1 the results were FEN1 inhibitor inconclusive, POLK inh -28%, TDP1 block 0%, Pol iota inh inconclusive and Pol eta inh 20µM*.
